Compound activity (PubChem)
AddAB inh = growth inhibition of E. coli expressing H. pylori AddAB, primary screen, AddAB inhibitor project, absorbance. inhibition, % at 11.9 µM. actives 0.29% (n = 330,000). AID 435030, 2010; in the data active means inhibition above about 12%;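 further: 0% = vehicle wells of infected cells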
E coli growth-1 = E. coli V3065 growth inhibition, primary screen, counter-screen for AddAB inhibitor project, absorbance, OD600 | 18 h | inhibition, % at 11.9 µM | actives 0.27% (n = 330,000) | AID 449728, 2010;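 active means inhibition above the campaign's mean inhibition across all tested compounds plus 3 SD, cut at about 9.9% in these data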;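 further: uninfected addAB+ strain grown without phage in ampicillin broth; 0% = DMSO wells and 100% = ciprofloxacin 0.95 µg/ml wells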
PfHsp90 yeast 2 = growth inhibition of PfHsp90-expressing yeast, primary screen, antimalarial PfHsp90 inhibitor project, S. cerevisiae, BacTiter-Glo luminescence, single point, set 2 | BacTiter-Glo ATP, 48 h; yeast lacking PDR1 and PDR3 efflux regulators | inhibition, % at 9.4 µM | actives 0.32% (n = 310,000) | AID 504621, 2011;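 active means every replicate shows inhibition above about 80%, whatever the replicate mean, limit read from the data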;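 further: 0% = DMSO neutral controls and 100% = 20 µM radicicol positive controls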
Tat export inh = E. coli Tat export inhibitors, primary screen, MC4100, TorA-mCherry reporter, fluorescence, single point | AID 488895, 2010 | inhibition, % at 10 µM | actives 0.036% (n = 340,000);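 active means mean replicate inhibition at least 50% and at least half of replicates individually reaching 50%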;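 further: exported cargo escapes ClpAP degradation while cytoplasmic cargo is degraded and loses fluorescence; 0% = median of neutral control wells and 100% = median of NaSCN control wells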
phage Ecoli inh = growth loss of phage-infected E. coli, primary screen, RecBCD inhibitor project, absorbance, with phage, HTS | inhibition, % at 11.9 µM | actives 0.26% (n = 360,000) | AID 651602, 2012; in the data active means inhibition above about 11%
E coli growth-2 = E. coli growth inhibition, primary screen, OD600; Escherichia coli growth, 23 h; active compounds read low; OD600 absorbance (concentration not given with the values); actives 0.21% (n = 330,000);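 active means OD600 absorbance below the run mean of sample wells minus 3.6 SD, in any replicate, cut at about 0.56 in these data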
AddAB conf = growth loss of phage-infected E. coli expressing H. pylori AddAB, confirmation, AddAB inhibitor project, absorbance, E. coli V3065, T4 phage, triplicate | shares compounds with AddAB inh | OD; T4 phage with gene 2 nonsense mutations | inhibition, % at 11.9 µM | actives 64% (n = 880) | AID 488942, 2010;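 active means mean inhibition above a set limit taken from the earlier primary screen, cut at about 13% in these data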;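 further: higher means less bacterial growth since AddAB block lets phage replicate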
RecBCD counter = growth loss of RecBCD+ E. coli with mutant T4 phage, counter-screen for AddAB inhibitor project, absorbance, V66 E. coli | actives 73% (n = 880) | shares compounds with AddAB inh | OD growth | inhibition, % at 11.9 µM;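 active means mean inhibition above the mean of solvent-only control wells plus 3 SD, cut at about 4% in these data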;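 further: optical density read after an 18 h incubation at 37 °C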
bact viab count = bacterial viability inhibition counter-screen, confirmation, counter-screen for AddAB inhibitor project, absorbance; shares compounds with AddAB inh; absorbance (AddAB counterscreen); inhibition, % at 11.9 µM; actives 35% (n = 880); AID 488956, 2010; in the data active means inhibition above about 25%
RecBCD conf = growth loss of phage-infected RecBCD+ E. coli, confirmation, RecBCD inhibitor project, absorbance, E. coli V66, T4 gene 2 phage; actives 45% (n = 890); inhibition, % at 11.9 µM; E. coli V66 + T4 2- phage, growth OD; shares compounds with phage Ecoli inh;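 active means mean inhibition over triplicates exceeding the hit threshold derived in the original primary screen, cut at about 11% in these data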
Ecoli viability = E. coli viability inhibition, counter-screen for RecBCD inhibitor project, absorbance, high throughput; absorbance (OD) growth; shares compounds with phage Ecoli inh; AID 651983, 2013; actives 29% (n = 890); inhibition, % at 11.9 µM; in the data active means inhibition above about 20%;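 further: E. coli strain V66 grown with compound alone and no phage infection; 0% = bacteria with DMSO vehicle only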
AddAB phage OD = growth loss of phage-infected AddAB-carrying E. coli, confirmation, counter-screen for RecBCD inhibitor project, absorbance, E. coli V3065, T4 phage; shares compounds with phage Ecoli inh; E. coli expressing H. pylori AddAB + T4 phage, OD growth; gene 2 mutant T4, recBCD-deleted host; inhibition, % at 11.9 µM; actives 45% (n = 890); AID 651984, 2013;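 active means mean inhibition above the solvent-only control wells' mean plus 3 SD, cut at about 22% in these data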;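 further: higher means less bacterial growth from phage killing when AddAB is blocked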
* hit, by the source's call; . = not tested or not shown; + = active, no number. A selection: hits, their analogues and other compounds. The true share with any hit is near 0.69%.

SMILES | AddAB inh | E coli growth-1 | PfHsp90 yeast 2 | Tat export inh | phage Ecoli inh | E coli growth-2 | AddAB conf | RecBCD counter | bact viab count | RecBCD conf | Ecoli viability | AddAB phage OD
FC(F)Oc1ccc(NC(=S)NCc2nc3ccccc3[nH]2)cc1 | 16* | 17* | 12 | -74 | 17* | 0.54 | 33* | 19* | 22 | 21* | 19 | 36*
O=C(CCC1CCCC1)NNC(=O)c1cc2ccccc2cc1O | 18* | 9 | 7 | -11 | 16* | 0.67 | 14* | 14* | 13 | 8 | 9 | 14
O=C(Cn1ccccc1=S)c1ccc(Cl)c(Cl)c1 | 8 | 3 | . | . | 3 | 0.62 | . | . | . | . | . | .
CC(C)c1ccccc1NC(=S)NCc1nc2ccccc2[nH]1 | 0 | 0 | 8 | -3 | 3 | 0.68 | . | . | . | . | . | .
CCc1nnc(NS(=O)(=O)c2ccc(N=Cc3c(C)[nH]n(-c4ccc(C)c(C)c4)c3=O)cc2)s1 | 16* | 12* | 40 | -2 | 11* | . | 9 | 4.5* | 11 | 7 | 4 | 23*
Cc1ccccc1OCC(=O)NN=Cc1ccncc1 | . | . | . | . | . | 0.648 | . | . | . | . | . | .
Cc1cc(C)nc(NS(=O)(=O)c2ccc(N=NN(C)C)cc2)n1 | 3 | 0 | 10 | -12 | 1 | 0.68 | . | . | . | . | . | .
Oc1ccccc1N=N/C(=N/Nc1ccccc1O)c1ccccc1 | 4 | 1 | 19 | 1 | 1 | . | . | . | . | . | . | .
O=C1CN(/N=C/c2ccc([N+](=O)[O-])o2)C(=O)N1 | 99* | 99* | . | . | 77* | . | 100* | 40* | 101* | 49* | 72* | 100*
Cc1ccc(C(=O)NS(=O)(=O)c2ccc(N=NN(C)C)cc2)cc1 | 100* | 70* | 4 | -9 | 13* | 0.65 | 0 | -1 | -1 | 0 | 1 | -1
CCOc1cccc(/C=N/NC(=O)c2cc(-c3cccn3C)n[nH]2)c1O | 17* | 12* | -19 | -11 | 18* | . | 19* | 21* | 20 | 9 | 10 | 15
CC(=O)c1cn(CC(=O)Nc2ccc(C)c(C)c2)c2ccccc12 | 2 | 4 | -2 | -8 | 3 | 0.71 | . | . | . | . | . | .
COc1ccc(-c2c(C)n([O-])c(C)c(C)[n+]2=O)cc1OC | 1 | 0 | 14 | 4 | -1 | 0.69 | . | . | . | . | . | .
CCOc1ccc(NC(=S)NCc2nc3ccccc3[nH]2)cc1 | 20* | 16* | 20 | -35 | 20* | 0.56 | 32* | 19* | 24 | 17* | 16 | 29*
CCC(C)N1CCC2(CC1)N=c1c(c3c4c5c(C)c(O)c3c(O)c1=NC(=O)C(C)=CC=C[C@H](C)[C@H](O)[C@@H](C)[C@@H](O)[C@@H](C)[C@H](OC(C)=O)[C@H](C)[C@@H](OC)C=CO[C@@](C)(O5)C4=O)N2 (some centres not stated) | 97* | 98* | 23 | 107* | 105* | . | 96* | 97* | 99* | 96* | 99* | 102*
COc1ccc(C2CC(=O)C=C(c3cccc(Cl)c3O)C2)cc1OC (configuration not stated) | . | . | . | . | . | 0.678 | . | . | . | . | . | .
COC1C=COC2(C)Oc3c(C)c(O)c4c(O)c(c(CN5CCN(C)CC5)c(O)c4c3C2=O)NC(=O)C(C)=CC=CC(C)C(O)C(C)C(O)C(C)C(OC(C)=O)C1C (configuration not stated) | . | . | -13 | 8 | 1 | . | . | . | . | . | . | .
Cc1ccccc1C=CC(=O)NCC(=O)N1CCC(N(C)C2CCCCC2C)CC1 (configuration not stated) | . | . | . | . | . | 0.712 | . | . | . | . | . | .
On1ccccc1=S | + | 76* | 107* | 142* | + | . | + | + | 98* | + | 105* | +
CC(=O)c1c(C)n([O-])c2cc(C)ccc2[n+]1=O | 23* | 25* | -12 | -3 | 11* | 0.54* | 63* | 10.0* | 56* | 8 | 9 | 52*
CC(=O)c1cn(CC(=O)Nc2ccc(C)cc2)c2ccccc12 | 14* | 11* | -13 | -9 | 11* | 0.72 | 0 | 2 | 1 | 3 | 8 | 4
Cc1cn([C@H]2C[C@H](N=[N+]=[N-])[C@@H](CO)O2)c(=O)[nH]c1=O | 100* | 100* | -21 | 39 | 97* | . | 100* | 71* | 100* | 97* | 93* | 101*
O=C(/C=C1\NC2(CCCC2)Cc2ccccc21)C(=O)N/N=C/c1ccccc1O | 16* | 13* | 0 | 1 | 25* | . | 30* | 25* | 22 | 19* | 22* | 25*
CCOC1OC(C(=O)N2CCCCCCC2)=CC(c2csc3ccccc23)C1CCCO (configuration not stated) | . | . | . | . | . | 0.66 | . | . | . | . | . | .
O=C(CC1CCCC1)NNC(=O)c1ccccc1O | . | . | . | . | 0 | . | . | . | . | . | . | .
O=C1OC(CN2CCOCC2)CN1N=Cc1ccc([N+](=O)[O-])o1 (configuration not stated) | 98* | 99* | 5 | 11 | 86* | 0.064* | 100* | 81* | 100* | 64* | 83* | 100*
CC(N=C1CC(C)(C)CC(=O)/C1=C(\O)CCCN1C(=O)c2ccccc2C1=O)C(=O)O (configuration not stated) | . | . | . | . | . | 0.665 | . | . | . | . | . | .
N#C/C(N=Nc1ccccc1O)=N\Nc1ccccc1O | 23* | 22* | 20 | -3 | 30* | . | 89* | 27* | 94* | 25* | 25* | 94*
COc1cc(OC)c(OC)cc1/C=N/NC(=O)c1cc(-c2cccn2C)n[nH]1 | 0 | -2 | -35 | 5 | 3 | . | . | . | . | . | . | .
